# IDE exosite inh: exo-site inhibitors of human IDE, primary screen, biochemical, fluorescence anisotropy, probe displacement; purified IDE, FL-6b probe fluorescence polarization; stronger effect = lower value; AID 1259349, 2017; Insulin-degrading enzyme (Homo sapiens), P14735; z-score at 20 µM; 6.3% of 17,000 active;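 active = z-score of -3 or lower, meaning strong loss of probe binding signal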;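 also: His-tagged human IDE residues 42-1019 made in E. coli with 30 nM FL-6b probe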
# Target sequence (P14735 42-1019 limits assumed): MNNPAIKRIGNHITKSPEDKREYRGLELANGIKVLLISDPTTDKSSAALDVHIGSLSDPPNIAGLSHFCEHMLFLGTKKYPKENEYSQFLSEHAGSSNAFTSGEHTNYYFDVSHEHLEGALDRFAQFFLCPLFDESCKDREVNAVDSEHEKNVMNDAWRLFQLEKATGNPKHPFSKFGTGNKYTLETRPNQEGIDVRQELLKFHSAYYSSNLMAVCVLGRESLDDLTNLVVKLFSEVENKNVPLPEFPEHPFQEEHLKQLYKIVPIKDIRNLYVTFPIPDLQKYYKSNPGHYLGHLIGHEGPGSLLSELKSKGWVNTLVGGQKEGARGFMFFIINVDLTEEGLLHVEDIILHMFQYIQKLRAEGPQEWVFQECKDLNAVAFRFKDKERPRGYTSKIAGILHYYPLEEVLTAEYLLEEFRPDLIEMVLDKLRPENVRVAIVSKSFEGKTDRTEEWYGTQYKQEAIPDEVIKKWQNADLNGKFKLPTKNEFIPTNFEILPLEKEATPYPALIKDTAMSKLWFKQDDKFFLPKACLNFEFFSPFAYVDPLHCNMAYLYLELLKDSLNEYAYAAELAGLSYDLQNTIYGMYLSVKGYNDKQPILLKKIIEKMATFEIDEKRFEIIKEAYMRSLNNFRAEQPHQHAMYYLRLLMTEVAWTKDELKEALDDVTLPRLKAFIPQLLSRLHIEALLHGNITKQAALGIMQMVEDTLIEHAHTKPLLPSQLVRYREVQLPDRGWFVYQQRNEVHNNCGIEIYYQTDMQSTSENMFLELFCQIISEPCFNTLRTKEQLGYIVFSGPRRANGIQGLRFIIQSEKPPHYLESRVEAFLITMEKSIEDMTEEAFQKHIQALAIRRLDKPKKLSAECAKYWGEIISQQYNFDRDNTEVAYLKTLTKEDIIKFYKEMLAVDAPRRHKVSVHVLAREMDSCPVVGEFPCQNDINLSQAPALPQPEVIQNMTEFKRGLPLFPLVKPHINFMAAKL
# An asterisk follows results filed as active. Shown is part of a subset that was picked to be rich in hits.
SMILES,IDE exosite inh
CC(=O)N1CCCCN2[C@@H](CO)[C@@H](c3ccc(-c4cccc(C)c4)cc3)[C@@H]2C1,-2.4
CN1CCN(C(=O)C[C@H]2CC[C@@H]3[C@H](COC[C@H](O)CN3Cc3cccc(-c4ccncc4)c3)O2)CC1,-1
N#C[C@H]1[C@@H](c2ccc(/C=C/c3ccccc3)cc2)[C@@H](CO)N1C(=O)Cc1ccccn1,-3.7*
Cc1cccc(-c2ccc([C@@H]3[C@@H](CO)N4CCCCN(S(=O)(=O)c5cccs5)C[C@@H]34)cc2)c1,-3.8*
Cn1cnc(S(=O)(=O)N2CCCCN3[C@H](CO)[C@H](c4ccc(-c5ccc(F)cc5)cc4)[C@@H]3C2)c1,3.9
COc1ccccc1-c1ccc([C@@H]2[C@@H](C#N)N(C(=O)C3CCCCC3)[C@@H]2CO)cc1,-14*
Cc1ccccc1-c1ccc([C@@H]2[C@H]3CN(C(=O)c4ccncc4)CC(=O)N3[C@H]2CO)cc1,-14*
O=C(c1ccccn1)N1CC[C@@H]2[C@@H](CO)Nc3ccc(Br)cc3[C@@H]21,2.6
COc1ccccc1C#Cc1ccc([C@@H]2[C@@H](CO)N3CCCCN(CCC(F)(F)F)C[C@H]23)cc1,-2.6
OC[C@@H]1[C@@H](c2ccc(C#Cc3ccccc3F)cc2)[C@H]2CN(Cc3cncnc3)CCCCN12,-1.6
O=C(c1ccncc1)N1CCCCN2[C@H](CO)[C@@H](c3ccc(C#Cc4ccccn4)cc3)[C@@H]2C1,-1.9
CCS(=O)(=O)N1CC(=O)N2[C@@H](CO)[C@H](c3ccc(-c4ccccc4F)cc3)[C@@H]2C1,2.2
O=C(Nc1ccccc1)N1CCCCN2[C@H](CO)[C@H](c3ccc(-c4ccccc4)cc3)[C@@H]2C1,0.35
COc1ccccc1NC(=O)N1CCCCN2[C@H](CO)[C@@H](c3ccc(-c4cccc(C)c4)cc3)[C@@H]2C1,-2.8
COCC(=O)NC[C@H]1N[C@H](CO)[C@@H]1c1ccc(C2=CCCCC2)cc1,3.3
O=C(CC1CC1)N1CC(=O)N2[C@@H](CO)[C@H](c3ccc(/C=C/c4ccccc4)cc3)[C@@H]2C1,-5*
COCC(=O)N1CCCCN2[C@H](C1)[C@H](c1ccc(-c3cccc(C)c3)cc1)[C@@H]2CO,-3*
CCC(=O)N1CC(=O)N2[C@@H](CO)[C@H](c3ccc(-c4ccccc4F)cc3)[C@@H]2C1,0.65
COCC(=O)N1CC(=O)N2[C@H](CO)[C@@H](c3ccc(C#CC4CC4)cc3)[C@H]2C1,0.089
Cn1cnc(S(=O)(=O)N2CCCCN3[C@@H](CO)[C@H](c4ccc(-c5ccccc5)cc4)[C@@H]3C2)c1,-0.13
O=C(NC1CCCCC1)N1CC(=O)N2[C@H](CO)[C@H](c3ccc(/C=C/c4ccccc4)cc3)[C@H]2C1,-6.7*
COCC(=O)Nc1ccc2c(c1)[C@H]1C[C@@H](CC(=O)N[C@H](C)c3ccccc3)O[C@H](CO)[C@H]1O2,0.66
CCCC(=O)Nc1ccc2c(c1)OC[C@@H](C)N(CC1CCOCC1)C[C@@H](C)[C@@H](OC)CN(C)C2=O,1.6
COc1ccc2c3c([nH]c2c1)[C@@H](CO)N(C(=O)CN(C)C)CC31CN(C(=O)c2cccnc2)C1,-1.4
Cc1cccc(S(=O)(=O)N2CCCCN3[C@@H](CO)[C@H](c4ccc(C#CC(C)C)cc4)[C@@H]3C2)c1,4.3
SMILES,IDE exosite inh
O=C(CN1CCOCC1)N1CC(=O)N2[C@@H](CO)[C@H](c3ccc(/C=C/c4ccccc4)cc3)[C@@H]2C1,-8.2*
CCCC#Cc1ccc([C@@H]2[C@@H](CO)N3C(=O)CN(C(=O)CN4CCOCC4)C[C@H]23)cc1,1.8
C/C=C/c1ccc([C@@H]2[C@@H](CO)N3C(=O)CN(Cc4ccc(F)cc4)C[C@@H]23)cc1,-0.61
COCC#Cc1ccc([C@@H]2[C@H](CO)N3C(=O)CN(C(=O)c4ccncc4)C[C@@H]23)cc1,0.99
CCCC#Cc1ccc([C@@H]2[C@@H](CO)N3C(=O)CN(C(=O)c4ccccn4)C[C@H]23)cc1,0.41
COCC(=O)N1CCCCN2[C@H](CO)[C@@H](c3ccc(C#Cc4ccc(OC)cc4)cc3)[C@@H]2C1,-1.4
C[C@@H]1CN([C@H](C)CO)C(=O)c2ccccc2-c2ccccc2CO[C@H]1CN(C)S(=O)(=O)c1cccs1,-0.86
O=C(c1ccncc1)N1CCCCN2[C@H](CO)[C@@H](c3ccc(-c4ccccc4)cc3)[C@H]2C1,1.7
Cc1ccccc1-c1ccc([C@H]2[C@H]3CN(C(=O)c4ccccc4)CC(=O)N3[C@H]2CO)cc1,0.77
OC[C@@H]1[C@@H](c2ccc(-c3cccc(F)c3)cc2)[C@@H]2CN(Cc3cncnc3)CCCCN12,0.63
COc1cccc(C#Cc2ccc([C@H]3[C@@H](CO)N4C(=O)CN(C(=O)c5ccncc5)C[C@@H]34)cc2)c1,-7.3*
CCC(=O)N1[C@H](C#N)[C@H](c2ccccc2-c2ccccc2)[C@@H]1CO,0.86
O=C(C[C@@H]1C[C@H]2c3cc(NC(=O)c4cccnc4)ccc3O[C@H]2[C@@H](CO)O1)NCc1cc(F)ccc1F,-0.63
CCS(=O)(=O)N1CC(=O)N2[C@H](CO)[C@H](c3ccc(-c4ccccc4)cc3)[C@@H]2C1,1.6
N#C[C@H]1[C@H](c2ccc(C#Cc3ccccc3F)cc2)[C@H](CO)N1C(=O)C1CCC1,2.2
COc1ccccc1-c1ccc([C@H]2[C@H](CO)N[C@@H]2C#N)cc1,-4.2*
C/C=C/c1ccc([C@@H]2[C@@H](C#N)N(C(=O)NC3CCCC3)[C@@H]2CO)cc1,2.8
CCCNC(=O)N1[C@H](CO)[C@@H](c2ccccc2)C12CN(CCC(F)(F)F)C2,0.55
C[C@@H]1CN([C@@H](C)CO)C(=O)c2cc(C3=CCCCC3)cnc2O[C@H]1CN(C)S(=O)(=O)c1cn(C)cn1,0.01
O=C(C1CCOCC1)N1CC(=O)N2[C@H](CO)[C@@H](c3ccc(/C=C/c4ccccc4)cc3)[C@@H]2C1,-5.5*
CCC(=O)N1CC2(C1)[C@H](c1ccc(-c3cccc(C)c3)cc1)[C@@H](CO)N2S(C)(=O)=O,-0.59
COc1ccccc1-c1ccc([C@H]2[C@@H](CO)N3CCCCN(Cc4ccncc4)C[C@@H]23)cc1,-4.6*
O=S(=O)(Cc1ccccc1)N1CCCCN2[C@@H](CO)[C@@H](c3ccc(C#Cc4ccccc4)cc3)[C@@H]2C1,3.3
O=C(CN1CCOCC1)N1CCCCN2[C@H](CO)[C@@H](c3ccc(C#Cc4ccccc4F)cc3)[C@@H]2C1,-2.9
CCC(=O)N1CC(=O)N2[C@H](C1)[C@H](c1ccc(-c3cccc(C(=O)N(C)C)c3)cc1)[C@@H]2CO,4.7
SMILES,IDE exosite inh
CCCN1C[C@H](C)[C@@H](OC)CN(C)C(=O)c2cc(NC(=O)C3CCC3)ccc2OC[C@H]1C,-0.14
COCC#Cc1ccc([C@@H]2[C@H](CO)N3CCCCN(S(=O)(=O)c4ccccc4C)C[C@@H]23)cc1,-3.1*
COc1ccccc1CNC(=O)C[C@@H]1C[C@@H]2c3cc(NC(=O)C4CCC4)ccc3O[C@@H]2[C@H](CO)O1,0.33
CN(C)C(=O)C[C@@H]1C[C@@H]2c3cc(NC(=O)Nc4ccc(F)cc4)ccc3O[C@@H]2[C@@H](CO)O1,-0.42
CC(C)[C@@H]1C(=O)N[C@@H](c2ccc(F)cc2)CC=CC[C@H](C)Oc2ccccc2C(=O)N1C (mixture of isomers),0.4
COc1ccccc1S(=O)(=O)N1C[C@@H]2N[C@H](C1)C2c1ccc(-c2cccnc2)cc1 (stereo partly drawn),1.1
CCS(=O)(=O)N1CC(=O)N2[C@H](CO)[C@H](c3ccc(-c4ccc(F)cc4)cc3)[C@@H]2C1,2.5
